The results in this text go back to PubChem BioAssay (NCATS).

SMILES strings stand for the structures. Activity calls are given as the source filed them. The call rests on the fitted dose curve.

Tumor susceptibility gene 101 protein (Homo sapiens), sequence (Q99816 whole entry, looked up): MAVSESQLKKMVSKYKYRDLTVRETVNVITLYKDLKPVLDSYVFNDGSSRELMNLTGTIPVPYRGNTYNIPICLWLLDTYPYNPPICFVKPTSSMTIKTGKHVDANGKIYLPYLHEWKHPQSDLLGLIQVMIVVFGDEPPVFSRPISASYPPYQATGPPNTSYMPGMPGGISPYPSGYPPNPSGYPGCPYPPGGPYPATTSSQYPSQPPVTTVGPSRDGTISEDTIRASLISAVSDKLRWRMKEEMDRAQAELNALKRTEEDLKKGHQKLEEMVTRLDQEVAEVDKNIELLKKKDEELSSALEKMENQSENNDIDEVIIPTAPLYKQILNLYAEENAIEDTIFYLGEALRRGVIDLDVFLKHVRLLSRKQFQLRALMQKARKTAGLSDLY

In this assay the target is Tumor susceptibility gene 101 protein (Homo sapiens) (UniProt Q99816). The experiment in a line: qHTS Validation Assay for Iinhibitors of HIV-1 Budding by Blocking the Interaction of PTAP/TSG101 (AID 485342). The settings on record: TSG101-PTAP binding, fluorescence polarization, 4-point titration; series mostly up to 115 µM. An excerpt:
NIH Molecular Libraries Probe Production Network [MLPCN]
NIH Chemical Genomics Center [NCGC]
PI Name: Dr. Eric Freed, NCI
Stages of the HIV-1 replication cycle, specifically virus assembly and release, provide underexploited targets for the development of novel antiviral inhibitors. The late stages of HIV-1 replication are mediated by the Gag precursor protein, Pr55Gag. Expression of Pr55Gag is both necessary and sufficient for the production of virus-like particles from Gag-expressing cells. The Gag protein hijacks key host proteins involved in endocytic machinery of the host cell to promote endosomal processing and viral budding. The budding process requires a direct interaction between a […] (PTAP) motif in the p6 domain of Gag and the cellular endosomal sorting protein known as Tsg101. In this way, the Gag PTAP motif promotes the host cells to recruit viral particles to the plasma membrane where the new viral particles are released, effectively turning the host cells into viral factories. A fluorescence anisotropy assay has been developed to quantitatively measure the PTAP-Tsg101 interaction which can be used to screen for inhibitors of this interaction.
NCGC Assay Protocol Summary:
Two uL of the Tsg101 binding domain in buffer (10 mM HEPES pH 7.5; 0.15 M NaCl, 0.01% Tween 20; 3 mM EDTA;0.1 mM TCEP) was dispensed into Greiner black MB 1536-well plates (final concentration 10 uM). Then, 23 nL of compounds or DMSO were delivered to each well using a pin tool. Finally, 2 uL of a FITC-labeled peptide containing the PTAP motif (1) in the same buffer was dispensed (50 nM final concentration) and the binding was allowed to proceed for 20 min. at r.t. Fluorescent polarization was determined using FITC excitation and polarized emission filters on a Perkin Elmer Viewlux.
Keywords: Tsg101, PTAP, Gag, HIV, fluorescent polarization, MLSMR, MLPCN, NIH Roadmap, qHTS, NCGC
In general terms: Quantitative high-throughput screening tests each substance at several concentrations.
On to `CN1CCC(=C2c3ccccc3C=Cc3ccccc32)CC1`, for which the result was inactive.

On to `COc1ccccc1OCCNCC(O)COc1cccc2[nH]c3ccccc3c12` (stereo not given), for which the result was inactive.

On to `O=c1c(O)c(-c2ccc(O)c(O)c2)oc2cc(O)cc(O)c12`, for which the compound was called inactive.

In the case of `C[C@](N)(Cc1ccc(O)c(O)c1)C(=O)O`, the call was inactive.

As to `Cn1c(=O)c2c(ncn2C)n(C)c1=O`, the outcome was inactive.

On to `C[C@H]1c2cccc(O)c2C(O)=C2C(=O)[C@]3(O)C(O)=C(C(N)=O)C(=O)[C@@H](N(C)C)[C@@H]3[C@@H](O)[C@@H]21`, for which the compound was classed as inactive.

Consider `Cn1c(=O)c2[nH]cnc2n(C)c1=O`, for which the compound was called inactive.

As for `O=C(c1ccc(OCCN2CCCCC2)cc1)c1c(-c2ccc(O)cc2)sc2cc(O)ccc12`, the result was inactive.

For the compound `CC(C)NCC(O)c1ccc(O)c(O)c1` (stereo not given), the call was inactive.

Consider `CN(C)c1nc(N(C)C)nc(N(C)C)n1`, for which the compound was called inactive.

With `Nc1nnc(-c2cccc(Cl)c2Cl)c(N)n1`, the outcome was inactive.

For `CN1C(C(=O)Nc2ccccn2)=C(O)c2ccccc2S1(=O)=O`, the result was inactive.

In the case of `CC(COc1ccccc1)N(CCCl)Cc1ccccc1` (stereo not given), the call was inactive.

For `CC(C)(Oc1ccc(C2CC2(Cl)Cl)cc1)C(=O)O` (stereo not given), the compound was classed as inactive.

On to `CCCNCC(O)COc1ccccc1C(=O)CCc1ccccc1` (stereo not given), for which the call was inactive.

For the compound `O=C1N(c2ccccc2)c2ccccc2C1(Cc1ccncc1)Cc1ccncc1`, the call was inactive.

As for `CC12CC3CC(C)(C1)CC(N)(C3)C2`, the outcome was inactive.

With `NCCc1cnc[nH]1`, the call was inactive.

Take `CN1CCC(=C2c3ccccc3CC(=O)c3sccc32)CC1`: the compound was called inactive.

For `CN1C2CCC1CC(OC(=O)C(CO)c1ccccc1)C2` (stereo not given), the compound was called inactive.

Regarding `CN(C)CCOC(c1ccccc1)c1ccccc1`, the compound was classed as inactive.

For the compound `COc1ccccc1OCC(O)CN1CCN(CC(=O)Nc2c(C)cccc2C)CC1` (stereo not given), the compound was classed as inactive.

Take `CCN1CCCC1CNC(=O)c1cc(S(=O)(=O)CC)c(N)cc1OC` (stereo not given): the compound was classed as inactive.

On to `Cc1cc(C(C)(C)C)cc(C)c1CC1=NCCN1`, for which the compound was classed as inactive.

For `COc1ccccc1N1CCN(CC(O)COc2cccc3ccccc23)CC1` (stereo not given), the compound was classed as inactive.

On to `O=C(c1ccc(F)cc1)C1CCN(CCn2c(=O)[nH]c3ccccc3c2=O)CC1`, for which the result was inactive.

Turning to `Nc1nc2c(ncn2COC(CO)CO)c(=O)[nH]1`, the compound was called inactive.

On to `NC12CC3CC(CC(C3)C1)C2`, for which the call was inactive.

As for `CC(C(=O)O)c1cccc(C(=O)c2ccccc2)c1` (stereo not given), the call was inactive.

For `COc1ccc(CCN(C)CCCC(C#N)(c2ccc(OC)c(OC)c2)C(C)C)cc1OC` (stereo not given), the compound was called inactive.

In the case of `CN(Cc1cnc2nc(N)nc(N)c2n1)c1ccc(C(=O)N[C@@H](CCC(=O)O)C(=O)O)cc1`, the call was inactive.

As for `Clc1ccc2nsnc2c1NC1=NCCN1`, the compound was classed as inactive.

For the compound `COc1ccc(C2CNC(=O)C2)cc1OC1CCCC1` (stereo not given), the call was inactive.

For the compound `CN(C)C(=O)C(CCN1CCC(O)(c2ccc(Cl)cc2)CC1)(c1ccccc1)c1ccccc1`, the result was inactive.

For `O=C(CCCN1CCC(O)(c2ccc(Cl)cc2)CC1)c1ccc(F)cc1`, the compound was called inactive.

For `N[C@@H](Cc1c[nH]c2ccc(O)cc12)C(=O)O`, the outcome was inactive.

In the case of `CCOC(=O)c1ncn2c1CN(C)C(=O)c1cc(F)ccc1-2`, the result was inactive.

On to `Cn1cnc2c1c(=O)[nH]c(=O)n2C`, for which the compound was classed as inactive.

With `CC1COc2c(N3CCN(C)CC3)c(F)cc3c(=O)c(C(=O)O)cn1c23` (stereo not given), the compound was called inactive.

On to `NC(=O)OCC(COC(N)=O)c1ccccc1`, for which the result was inactive.
